# Measured values taken from PubChem BioAssay (NCI).
# Compounds without any hit were thinned out: in the full panel of roughly 83,000, 20% have a hit.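 Results are percent growth after 48 hours of single-concentration exposure. 100 means growth as in untreated cells, lower positive values show inhibition; negative values down to -100 show cell death.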 Unmarked numbers belong to inactive results. Active and inactive are the calls of the source. The calls were made as follows: active = growth percent below 10; inactive = the rest.
# System: HL-60(TB) leukemia
# Test: NCI-60 one-dose screen, 48 h (100 = growth as untreated, 0 = no growth, -100 = all killed)
# Settings: 10 µM unless noted
row,SMILES,growth
1,C=CC(=O)Nc1cccc(Oc2nccc(Nc3nnc(-c4ccc(Br)cc4)s3)n2)c1,121%
2,CCN1/C(=C/C=C/C=C/c2sc3ccccc3[n+]2CC)Sc2ccccc21,-58.4% (active)
3,Fc1ccc(NCCS)cc1,100%
4,CNC(=O)NCC1OC(n2cnc3c(NC(=O)Nc4ccccc4)ncnc32)C(O[Si](C)(C)C(C)(C)C)C1CC(=O)N(C)OC (stereo not given),-33.1% (active)
5,CN1CCN(c2ccc(-c3ccc4ncc(C#N)c(Nc5ccc(F)c(Cl)c5)c4c3)cc2)CC1,22.3%
6,C=C1SC(=Nc2ccccc2Cl)N(C(=O)c2sc3ccccc3c2Cl)C1(C)C,1.29% (active)
7,CSc1nnc2c(=O)n(C)c(=O)n(C)c2n1,161%
8,NS(=O)(=O)c1ccc(Nc2nc(O)c(/C=C3\C=Nc4ccccc43)s2)cc1,95.4%
9,CC1(c2ccccc2)OC1C(=O)O (stereo not given),103%
10,COc1cc(NC(C)CCCN)c2ncccc2c1Oc1ccc(Cl)cc1 (stereo not given),94.8%
11,Cc1ccc(C(=O)Nc2ccccc2N)cc1,-19.5% (active)
12,O=c1[nH]c2ccc(Cl)cc2c2ccccc12,130%
13,CC(C(=O)O)n1c(O)c(C=Nc2cccnc2)sc1=S (stereo not given),82.3%
14,CCN(C(=O)c1ccc2c3c(cccc13)C=C2)c1ccccc1,86.4%
15,Cc1cc(C(N)=O)cc(C)c1C(=O)OCCCl,106%
16,O=C1c2cc3c(cc2-c2c1c1cc(Cl)c(Cl)cc1c(=O)n2CCCn1ccnc1)OCO3,-19.4% (active)
17,CCN(CC)CCn1c(=O)c2cc(OC)c(OC)cc2c2ccc3cc4c(cc3c21)OCO4,3.79% (active)
18,COc1ccc(-c2nsc3c2NC(=O)CC3c2cccc(OC)c2)cc1 (stereo not given),6.13% (active)
19,Cc1ccc(C)c(/C=C2\CN(C(=O)OC(C)(C)C)C/C(=C\c3cc(C)ccc3C)C2=O)c1,10.7%
20,CCOC(=O)Cn1c(=O)c2c(c3ccccc3n2C)n2nnc(-c3ccccc3)c12,109%
21,Cc1cc(O)cc(-c2c(-c3ccnc(-c4cccnc4)c3)cnn2C)c1,46%
22,COc1cccc(N2CCN(CC(=O)N3CCN(c4nnc(-c5ccc(Cl)cc5)c(-c5ccc(Cl)cc5)n4)CC3)CC2)c1,20.6%
23,COc1cc(/C=C2\CCCC3=C2NC(C)=NC3c2cc(OC)c(OC)c(OC)c2)cc(OC)c1OC (stereo not given),-4.1% (active)
24,Cc1ccc(Cc2cnc(NC(=O)/C=C/c3ccc(C)o3)s2)cc1,-33% (active)
25,Cc1nnc2nc(N)[nH]n2c1=O,99.6%
